The values that follow come from the supplement of paper PMC11001985.

A number with no mark means an inactive call.

Sequence of UniProt Q01813 (Q01813 whole entry): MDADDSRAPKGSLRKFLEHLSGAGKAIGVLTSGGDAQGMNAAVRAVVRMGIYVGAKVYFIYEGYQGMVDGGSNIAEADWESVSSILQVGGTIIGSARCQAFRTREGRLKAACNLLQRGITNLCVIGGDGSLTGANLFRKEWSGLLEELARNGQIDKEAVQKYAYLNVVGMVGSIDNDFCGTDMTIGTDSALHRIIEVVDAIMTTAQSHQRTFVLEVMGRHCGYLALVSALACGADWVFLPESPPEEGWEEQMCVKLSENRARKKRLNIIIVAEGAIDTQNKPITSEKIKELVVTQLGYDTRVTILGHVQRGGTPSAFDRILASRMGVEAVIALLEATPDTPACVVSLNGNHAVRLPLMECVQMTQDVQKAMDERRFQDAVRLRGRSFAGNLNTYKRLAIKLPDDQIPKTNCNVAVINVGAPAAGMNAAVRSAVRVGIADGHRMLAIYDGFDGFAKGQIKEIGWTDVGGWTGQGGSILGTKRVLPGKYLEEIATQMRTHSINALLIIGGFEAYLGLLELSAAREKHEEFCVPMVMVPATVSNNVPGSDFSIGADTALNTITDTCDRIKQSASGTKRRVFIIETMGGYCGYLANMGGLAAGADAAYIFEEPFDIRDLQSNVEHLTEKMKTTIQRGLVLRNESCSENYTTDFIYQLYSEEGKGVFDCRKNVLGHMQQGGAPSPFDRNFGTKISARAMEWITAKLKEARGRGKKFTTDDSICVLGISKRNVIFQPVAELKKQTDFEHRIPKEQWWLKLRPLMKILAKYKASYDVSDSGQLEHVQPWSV
Sequence of UniProt P56199 (P56199 whole entry): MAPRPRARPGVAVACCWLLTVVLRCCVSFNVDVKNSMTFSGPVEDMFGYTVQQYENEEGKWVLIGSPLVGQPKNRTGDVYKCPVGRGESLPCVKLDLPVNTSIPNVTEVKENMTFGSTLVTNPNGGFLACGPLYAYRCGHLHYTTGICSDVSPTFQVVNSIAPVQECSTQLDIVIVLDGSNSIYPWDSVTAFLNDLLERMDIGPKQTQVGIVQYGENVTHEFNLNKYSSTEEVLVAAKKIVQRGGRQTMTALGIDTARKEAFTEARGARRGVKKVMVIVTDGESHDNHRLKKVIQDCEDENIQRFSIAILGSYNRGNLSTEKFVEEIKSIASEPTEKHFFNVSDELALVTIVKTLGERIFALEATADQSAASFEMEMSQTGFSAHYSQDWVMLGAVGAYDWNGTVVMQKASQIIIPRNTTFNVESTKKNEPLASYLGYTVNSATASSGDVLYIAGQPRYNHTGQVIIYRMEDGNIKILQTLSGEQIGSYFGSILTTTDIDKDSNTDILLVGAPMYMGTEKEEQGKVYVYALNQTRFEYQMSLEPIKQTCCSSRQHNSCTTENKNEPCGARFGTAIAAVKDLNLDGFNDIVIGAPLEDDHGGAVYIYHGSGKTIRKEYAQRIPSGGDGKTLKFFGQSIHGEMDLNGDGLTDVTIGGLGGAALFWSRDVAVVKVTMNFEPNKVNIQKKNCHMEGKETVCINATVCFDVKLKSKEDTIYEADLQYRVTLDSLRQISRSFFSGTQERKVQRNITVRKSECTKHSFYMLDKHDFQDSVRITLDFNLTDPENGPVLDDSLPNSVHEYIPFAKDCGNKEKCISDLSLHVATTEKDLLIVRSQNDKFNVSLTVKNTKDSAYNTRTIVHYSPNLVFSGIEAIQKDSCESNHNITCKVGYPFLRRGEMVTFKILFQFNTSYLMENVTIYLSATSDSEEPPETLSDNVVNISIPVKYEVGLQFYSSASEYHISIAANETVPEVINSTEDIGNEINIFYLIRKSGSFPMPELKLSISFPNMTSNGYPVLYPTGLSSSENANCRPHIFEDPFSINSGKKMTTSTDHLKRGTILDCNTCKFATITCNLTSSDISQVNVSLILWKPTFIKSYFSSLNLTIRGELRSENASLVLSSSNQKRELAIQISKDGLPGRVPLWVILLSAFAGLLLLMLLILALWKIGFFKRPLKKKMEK
Sequence of UniProt P11021 (P11021 whole entry): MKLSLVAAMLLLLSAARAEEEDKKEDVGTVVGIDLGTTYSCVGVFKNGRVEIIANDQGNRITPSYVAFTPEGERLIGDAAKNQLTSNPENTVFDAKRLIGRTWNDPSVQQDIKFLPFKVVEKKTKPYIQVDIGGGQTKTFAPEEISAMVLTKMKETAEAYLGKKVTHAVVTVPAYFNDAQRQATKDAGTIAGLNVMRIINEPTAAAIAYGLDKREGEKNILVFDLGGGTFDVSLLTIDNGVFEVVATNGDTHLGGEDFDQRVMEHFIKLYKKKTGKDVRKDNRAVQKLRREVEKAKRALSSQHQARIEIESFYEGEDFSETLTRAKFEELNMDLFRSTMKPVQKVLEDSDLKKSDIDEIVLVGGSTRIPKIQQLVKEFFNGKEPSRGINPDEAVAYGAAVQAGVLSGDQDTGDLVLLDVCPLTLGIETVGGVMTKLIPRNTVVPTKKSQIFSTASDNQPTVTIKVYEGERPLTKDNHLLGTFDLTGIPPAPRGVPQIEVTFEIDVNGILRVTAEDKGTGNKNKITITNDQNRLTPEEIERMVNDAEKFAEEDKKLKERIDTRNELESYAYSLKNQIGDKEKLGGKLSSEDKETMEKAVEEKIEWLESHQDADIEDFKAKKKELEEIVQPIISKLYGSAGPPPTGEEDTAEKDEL
Sequence of UniProt P10809 (P10809 whole entry): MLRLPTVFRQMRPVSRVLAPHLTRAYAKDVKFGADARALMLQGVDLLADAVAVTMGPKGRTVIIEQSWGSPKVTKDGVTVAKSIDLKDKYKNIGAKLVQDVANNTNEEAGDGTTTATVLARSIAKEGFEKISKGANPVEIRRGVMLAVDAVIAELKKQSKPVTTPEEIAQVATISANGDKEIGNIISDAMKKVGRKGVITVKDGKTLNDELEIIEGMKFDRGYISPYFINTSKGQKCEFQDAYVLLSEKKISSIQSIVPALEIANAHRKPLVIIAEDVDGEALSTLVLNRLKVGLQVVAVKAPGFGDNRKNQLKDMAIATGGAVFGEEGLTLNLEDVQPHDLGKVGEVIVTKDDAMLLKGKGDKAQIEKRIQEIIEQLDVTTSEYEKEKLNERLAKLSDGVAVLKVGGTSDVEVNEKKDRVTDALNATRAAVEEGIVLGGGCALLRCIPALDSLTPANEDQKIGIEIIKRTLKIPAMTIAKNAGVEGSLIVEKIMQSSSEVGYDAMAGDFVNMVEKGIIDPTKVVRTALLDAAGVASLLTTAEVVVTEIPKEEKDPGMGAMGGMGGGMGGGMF
Sequence of UniProt Q9UBI6 (Q9UBI6 whole entry): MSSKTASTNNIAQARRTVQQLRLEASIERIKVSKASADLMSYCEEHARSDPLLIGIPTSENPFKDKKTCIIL
Sequence of UniProt P50454 (P50454 whole entry): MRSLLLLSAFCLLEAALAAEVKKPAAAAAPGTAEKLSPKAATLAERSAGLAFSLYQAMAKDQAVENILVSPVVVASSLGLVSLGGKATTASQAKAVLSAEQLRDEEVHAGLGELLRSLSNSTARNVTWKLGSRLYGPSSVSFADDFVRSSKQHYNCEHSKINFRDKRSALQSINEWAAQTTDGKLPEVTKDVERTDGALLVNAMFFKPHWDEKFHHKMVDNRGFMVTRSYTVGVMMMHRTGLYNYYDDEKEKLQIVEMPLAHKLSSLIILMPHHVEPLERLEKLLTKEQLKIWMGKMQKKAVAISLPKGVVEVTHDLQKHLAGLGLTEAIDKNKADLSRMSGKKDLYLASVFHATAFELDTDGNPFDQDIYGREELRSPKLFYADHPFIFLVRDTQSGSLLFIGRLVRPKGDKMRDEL
Sequence of UniProt O95084 (O95084 whole entry): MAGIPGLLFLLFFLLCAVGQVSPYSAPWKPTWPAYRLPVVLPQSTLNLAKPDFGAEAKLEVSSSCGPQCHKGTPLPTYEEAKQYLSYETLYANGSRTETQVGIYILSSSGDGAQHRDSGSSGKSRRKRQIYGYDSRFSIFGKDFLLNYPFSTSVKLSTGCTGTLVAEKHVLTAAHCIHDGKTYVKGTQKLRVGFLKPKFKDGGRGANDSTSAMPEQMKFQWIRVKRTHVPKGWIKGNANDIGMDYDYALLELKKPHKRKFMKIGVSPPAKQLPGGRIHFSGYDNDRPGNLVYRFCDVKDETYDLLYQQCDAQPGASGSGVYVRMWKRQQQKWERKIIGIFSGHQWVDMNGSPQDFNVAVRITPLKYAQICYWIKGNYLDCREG
Sequence of UniProt O43854 (O43854 whole entry): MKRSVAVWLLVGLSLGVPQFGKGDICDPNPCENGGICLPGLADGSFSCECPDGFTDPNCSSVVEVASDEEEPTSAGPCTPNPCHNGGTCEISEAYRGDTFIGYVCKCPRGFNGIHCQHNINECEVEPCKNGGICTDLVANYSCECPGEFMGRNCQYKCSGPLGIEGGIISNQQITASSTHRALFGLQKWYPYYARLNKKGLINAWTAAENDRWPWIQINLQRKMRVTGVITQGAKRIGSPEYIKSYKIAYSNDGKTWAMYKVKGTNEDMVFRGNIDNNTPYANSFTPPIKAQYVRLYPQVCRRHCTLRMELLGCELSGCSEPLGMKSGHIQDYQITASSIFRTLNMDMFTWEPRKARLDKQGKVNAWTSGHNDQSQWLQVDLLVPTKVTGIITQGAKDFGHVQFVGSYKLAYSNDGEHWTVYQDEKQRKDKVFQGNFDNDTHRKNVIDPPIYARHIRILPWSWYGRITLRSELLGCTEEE
Sequence of UniProt Q15286 (Q15286 whole entry): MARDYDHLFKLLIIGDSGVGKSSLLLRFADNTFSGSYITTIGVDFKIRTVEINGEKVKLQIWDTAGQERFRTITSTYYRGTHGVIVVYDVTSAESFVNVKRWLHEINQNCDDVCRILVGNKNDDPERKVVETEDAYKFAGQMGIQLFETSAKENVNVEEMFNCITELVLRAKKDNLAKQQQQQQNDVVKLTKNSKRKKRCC

Compound in this assay: C#CCNC(=O)CCSSCCC(=O)NCCc1ccc(C=O)c(C=O)c1
The experiment in a line: lysine labeling ratio R10:1 (500 µM / 50 µM probe), SILAC-ABPP in living cells; higher = lower intrinsic lysine reactivity toward the probe, active = 2 or less. Conditions: HeLa; probe concentrations 500 vs 50 µM. The gist of the method:
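The two probe levels, 50 µM and 500 µM, of an alkyne-tagged, disulfide-linked lysine probe were applied to living light and heavy SILAC HeLa cells in PBS at room temperature, and the labels were run in both forward and reverse orientation. Mixed lysates underwent biotin-azide click chemistry, trypsin digestion, neutravidin capture, DTT release and alkylation before LC-MS/MS on a TIMS-TOF Pro. R is the filtered median high-probe/low-probe MS1 peptide ratio for each lysine, summarised as the median over forward and reverse replicates. Nothing above 20 is reported; such values are set to 20.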
As for “FLNB (lysine site: K697) (UniProt O75369)”, the “lysine labeling ratio R10:1” value was 2.95.

With UniProt Q9UKX5 (lysine site: K402), the “lysine labeling ratio R10:1” value is 0.975 (active).

For the target UniProt P83731 (lysine site: K97), the “lysine labeling ratio R10:1” value is 1.9 (active).

Take “HSPD1 (lysine site: K31) (UniProt P10809)”: the “lysine labeling ratio R10:1” value was 4.2.

With UniProt O95084 (lysine site: K185), the “lysine labeling ratio R10:1” value was 2.74.

Consider UniProt P62826 (lysine site: K71), for which the “lysine labeling ratio R10:1” value is 2.74.

“HSPA5 (lysine site: K96) (UniProt P11021)”: the “lysine labeling ratio R10:1” value was 1.44 (active).

As to “EDIL3 (lysine site: K106) (UniProt O43854)”, the “lysine labeling ratio R10:1” value is 2.57.

Turning to “GNG12 (lysine site: K34) (UniProt Q9UBI6)”, the “lysine labeling ratio R10:1” value was 2.84.

Regarding “LMO7 (lysine site: K1405) (UniProt Q8WWI1)”, the “lysine labeling ratio R10:1” value was 1.4 (active).

With “GALNT7 (lysine site: K648) (UniProt Q86SF2)”, the “lysine labeling ratio R10:1” value was 1.92 (active).

As to “PFKP (lysine site: K688) (UniProt Q01813)”, the “lysine labeling ratio R10:1” value is 1.74 (active).

In the case of “TLN1 (lysine site: K1544) (UniProt Q9Y490)”, the “lysine labeling ratio R10:1” value is 1.54 (active).

For the target “SERPINH1 (lysine site: K410) (UniProt P50454)”, the “lysine labeling ratio R10:1” value was 4.84.

“PDIA3 (lysine site: K130) (UniProt P30101)”: the “lysine labeling ratio R10:1” value is 3.07.

“ITGA1 (lysine site: K563) (UniProt P56199)”: the “lysine labeling ratio R10:1” value is 5.65.

Consider UniProt Q15286 (lysine site: K121), for which the “lysine labeling ratio R10:1” value was 0.72 (active).
